# HT1080 IDH1KD tx: toxicity to HT-1080 IDH1 knockdown cells (counter line) | HT-1080 IDH1 knockdown viability, ATP luminescence, 48 h | Potency, µM (titrated, usually from 46.1 µM), without a hit: at the top dose activity, negative = toxicity, hits mostly cytotoxic | actives 2% (n = 360,000) | AID 686971;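 further: potency means the concentration at half of the fitted maximal effect; 0% = DMSO wells and -100% = cell-free medium wells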
#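 Assay cells: HT-1080 with IDH1 knockdown, 750 per well, RPMI/5% FBS. Exposure: 48 h at 37 °C following 2 h pre-incubation. Read: CellTiter-Glo luminescence; fitted concentration-response, curve class assigned.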
# IL1B secr inh: inhibitors of inflammasome signaling (IL-1 beta secretion) | THP-1 LPS/ATP IL-1B secretion, AlphaLISA, 16 h; hits give low values | activity change, % at 57.5 µM | actives 4.7% (n = 360,000); in the data active means activity change below about -50%; inconclusive means mostly about -30% to -49%
#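 Secreted IL-1B measured by AlphaLISA bead assay after 16 h compound exposure of THP-1 cells; compounds (final up to 57.5 uM) added 1 h before LPS (250 ng/mL) and ATP (1.25 mM) stimulation; lower signal means less secretion.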
# HT1080NT lethal: kills 2HG-producing HT-1080-NT fibrosarcoma cells | Potency, µM (titrated, usually from 46.1 µM), without a hit: at the top dose activity, negative = less viability, most hits filed as cytotoxic | HT-1080-NT fibrosarcoma viability, CellTiter-Glo ATP luminescence, 48 h | actives 1.6% (n = 360,000);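 further: NT is the 2HG producing partner of a matched IDH1 knockdown line; potency means the concentration at half of the fitted maximal effect; 0% = DMSO-treated cells and -100% = media-only wells without cells; nearly all actives have a fitted effect of over 55% in size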
#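 Compounds were tested in concentration-response format on HT-1080-NT cells for 48 hours at 37 degrees C. Cell viability came from CellTiter-Glo luminescence; curves were classified by r2, response magnitude and activity.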
# TDP1 cell CPT: growth inhibition of DT40 Tdp1-/-;hTDP1 cells with camptothecin (screen for TDP1 inhibitors); chicken DT40 Tdp1-/-;hTDP1 cells + 20 nM CPT, ATP luminescence, 48 h; Potency, µM (series often up to 46.2 µM), for inactives: top-dose activity change, negative = growth inhibition, hits mostly inhibitors; actives 12% (n = 420,000); further: potency means the concentration at half of the fitted maximal effect; nearly all actives have a fitted effect of over 55% in size
#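 Chicken DT40 Tdp1-/- cells complemented with human TDP1, 400 cells/well, exposed to compounds plus 20 nM camptothecin for at least 48 h at 37 C; viability read as ATP content by CellTiter-Glo luminescence.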
# DT40 TDP1 no CPT: qHTS for Inhibitors of human tyrosyl-DNA phosphodiesterase 1 (TDP1): qHTS in cells in absence of CPT | AID 686978, 2013 | actives 15% (n = 420,000) | Potency, µM (top dose mostly 46.2 µM), without a hit: top-dose activity change, negative = growth inhibition, actives largely listed as inhibitors | DT40 Tdp1-/- hTDP1 cells, no CPT, ATP luminescence, 48 h; further: potency means the concentration at half of the fitted maximal effect; nearly all actives have a fitted effect of over 55% in size
#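 Compound effects on proliferation are scored in DT40 Tdp1-/-;hTDP1 cells in the absence of CPT. ATP levels (CellTiter-Glo luminescence) are recorded after a ≥48 hr, 37 °C incubation.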
# Active calls of the source: *; ? = inconclusive; · = no result given; [ ] = dose if it differs, or a comment. Compounds with a hit are over-represented: about 19% of the library has one in this group of screens. Unless noted, the call rests on the fitted dose curve; in most records, active means well fitted curve in the direction sought with a large enough effect; inconclusive means small, poorly fitted or top-dose-only effect, or another doubt; inactive means no such curve, though single readings can be large; an effect the other way counts as inactive or inconclusive. Unless noted, on the % scale 0 is the no-effect control and ±100 the full control effect.
SMILES,HT1080 IDH1KD tx,IL1B secr inh,HT1080NT lethal,TDP1 cell CPT,DT40 TDP1 no CPT
COc1cccc(CSc2nc3n(n2)C(c2cccs2)C(C(=O)Nc2ccccc2C)=C(C)N3)c1 (stereo not given),·,·,·,21µM*,13µM*
COc1cccc(CN(C)C(=O)c2cccc(S(=O)(=O)N3CCN(c4ccc(F)cc4)CC3)c2)c1OC,-3%,?,-1%,21µM*,13µM*
Cc1oc2ncnc(N3CCOCC3)c2c1C(=O)N(Cc1ccccc1)C(C)C,·,·,·,-1%,-15%
CN1CCc2ccc(NC(=O)c3ccc(C(F)(F)F)cc3)cc2C1,-12%,4,-18%,-19%,0%
Cc1cc(Cl)c2oc(C(=O)N3CCN(c4cnccn4)CC3)c(C)c2c1,-28%,-21,-10%,?,?
Cn1c(=O)c2[nH]c(N=NN3CCCCC3)nc2n(C)c1=O,0%,27,8%,?,-18%
O=C(NCc1nnc2c3ccccc3c(-c3ccccc3)nn12)c1ccc(Cl)cc1,5%,-97*,-1%,?,?
Cc1ccc(CSCCNC(=O)c2ccc(Cl)c(S(=O)(=O)N3CCOCC3)c2)cc1,-25%,-10,-2%,?,18µM*
CN1CCN(CCOCCOc2ccc(Br)cc2Cl)CC1,1%,0,6%,?,?
O=C(CSc1nnc(-c2ccccc2Cl)o1)Nc1ccccn1,-1%,-2,-3%,?,?
CCN(C(=O)CCS(=O)(=O)c1ccc2c(c1)CCN2C(C)=O)c1cccc(C(F)(F)F)c1,·,·,·,-26%,?
O=C(OCc1ccccc1)N1CCC2CC1c1cc(-c3cc4ccccc4o3)ccc12 (stereo not given),2%,43,12%,?,?
COc1ccc(CCNC(=O)C2CCCN(Cc3nc(-c4ccccc4C)oc3C)C2)cc1OC (stereo not given),-14%,-4,-5%,23µM*,23µM*
CCSC1(SCC)N=C(N)C2(C#N)C(c3ccc(F)cc3)C12C#N (stereo not given),?,-109*,?,?,21µM*
CC1Cc2cc(S(=O)(=O)N3CCCCC3C)ccc2N1C(=O)C1CCC1 (stereo not given),-1%,10,?,?,?
COc1cc(-c2cc(C)c3c(OC)ccc(OC)c3n2)cc2c1OCCN(Cc1cn(C)nc1C)C2,·,·,·,33%[9.04 µM],-22%
Cc1c(Cl)cccc1-n1ncc(C(=O)Nc2ccc(F)cc2F)c1C1CCN(C(=O)OC(C)(C)C)CC1,·,·,·,?,15µM*
COc1ccc(NC(=O)C2CCCN(C)C2)cc1OCC(C)C (stereo not given),0%,-3,1%,-1%,-6%
Cc1nnc(-c2cccc(Br)c2)c2cn(-c3ccccc3)nc12,-14%,?,-4%,23µM*,?
CCOC(=O)C1CCCCN1S(=O)(=O)c1ccc2c(c1)CC(C)N2C(=O)C1CCC1 (stereo not given),-5%,-6,?,23µM*,9.2µM*
COc1ccc(NC(=O)CN2C(=O)COc3ccc(S(=O)(=O)N4CCCCC4)cc32)cc1OC,2%,-4,0%,?,?
COc1ccc(-n2nnc3c(=O)n(CC(=O)Nc4cc(C)on4)cnc32)cc1OC,-24%,12,?,0%,-11%
Cc1ccc(-n2ncc3c(N4CCC5(CC4)OCCO5)ncnc32)c(C)c1,-10%,-14,?,12µM*,15µM*
CCCCN=C1NN=C(c2ccc3c(c2)OCCO3)CS1,-14%,-63*,-19%,-28%,-25%
CCCN(CCO)C1CCN(CCc2ccccc2)CC1,-15%,-1,-1%,1%,7%
COc1ccc2c(c1)cc1c(=O)n(CC(=O)NCCCN3CCOCC3)nc(C)n12,-6%,1,-4%,3%,-19%
